High-throughput results as filed in PubChem BioAssay.
Sampled rows, rich in hits. Any-hit rate of the full collection: about 1.2%.
PrP UTR inh = inhibition of PrP 5' UTR reporter expression; cell-based PrP 5' UTR mRNA reporter, plate reader; inhibition, % (concentration not given with the values); hit rate 0.35% among 340,000; in the data active means inhibition above about 52%
Yp Topo-I inh = Yersinia pestis topoisomerase I inhibitors, primary screen, biochemical, cleavage product accumulation, plate reader, single point; DNA topoisomerase I (Yersinia pestis CO92); Y. pestis Topo-I cleavage product accumulation; activity, % at 10 µM; hit rate 0.064% among 360,000; in the data active means activity above about 50%, passing the limit was not always enough; inconclusive means no clear call, values can overlap the other calls
FadD28 binding = inhibitors of FadD28 bisubstrate probe binding, primary screen, biochemical, fluorescence polarization, single point; hit rate 0.22% among 360,000; inhibition, % at 12.5 µM; Mycobacterium tuberculosis FadD28 fatty-acid-AMP ligase; AID 588549, 2011; in the data active means inhibition above about 8.5%, passing the limit was not always enough; inconclusive means no clear call, values can overlap the other calls
PfHsp40 rescue = rescue of yeast from PfHsp40 toxicity, primary screen, S. cerevisiae, ATP luminescence; S. cerevisiae expressing PfHsp40, growth rescue; growth rescue, % at 12.5 µM; hit rate 0.68% among 340,000; AID 504582, 2011; in the data active means growth rescue above about 28%, passing the limit was not always enough; inconclusive means no clear call, values can overlap the other calls;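 further: yeast W303a lacking pdr1 and pdr3 grown in galactose medium; growth measured after three days at 30 °C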
BioA inh = M. tuberculosis BioA enzyme inhibitors, primary screen, biochemical, plate reader, single point, HTS; hit rate 0.096% among 360,000; inhibition, % at 9.99 µM; purified M. tuberculosis BioA enzyme; in the data active means inhibition above about 40%; inconclusive means no clear call, values can overlap the other calls
TcdB inh = TcdB glycohydrolase inhibitors, primary screen, biochemical, single point, plate reader; AID 652162, 2013; inhibition, % at 9.99 µM; Toxin B (Clostridioides difficile), P18177; TcdB glycohydrolase enzymatic assay; hit rate 0.24% among 350,000; in the data active means inhibition above about 10%
A number is an active result; 0 = inactive; ? = inconclusive; - = not tested or not shown.

SMILES | PrP UTR inh | Yp Topo-I inh | FadD28 binding | PfHsp40 rescue | BioA inh | TcdB inh
Cc1ccc(O)c(-c2cc(-c3ccccc3C)[nH]n2)c1 | 0 | 0 | 0 | 322 | 0 | -
CC(C)C(=O)NC(c1cccc([N+](=O)[O-])c1)c1ccc2cccnc2c1O (stereo not given) | 0 | 0 | 0 | 228 | 0 | 0
COc1ccccc1-n1c(SCC(=O)N(C)C2CCS(=O)(=O)C2)nc2ccccc2c1=O (stereo not given) | 0 | 0 | 0 | 0 | ? | -
COc1ccc(NS(=O)(=O)c2ccc(NC(=O)c3ccc(CN4CCOCC4)cc3)cc2)cc1 | 0 | 0 | 0 | 49.9 | 0 | 0
Cc1ccc(CN2C(=O)CCC2C(=O)NCc2ccc(F)cc2)cc1 (stereo not given) | 0 | 0 | 0 | 63 | - | -
CN(C)n1cccc1/C=C(\C#N)S(=O)(=O)c1cccc(Cl)c1 | 0 | 0 | 0 | 32 | 0 | 0
CCn1c2ccc(C)cc2c2nnc(NN)nc21 | 0 | 0 | 0 | 0 | 0 | -
C[C@H]1CN([C@@H](C)CO)C(=O)c2cc(NC(=O)NC3CCCCC3)ccc2O[C@H]1CN(C)C(=O)Nc1ccc2c(c1)OCO2 | - | - | - | - | 0 | 0
C[C@@H](NC(=O)C[C@@H]1C=C[C@@H](NC(=O)C2CCOCC2)[C@@H](CO)O1)c1ccccc1 | - | - | - | - | 0 | 0
COC(=O)c1c2oc(c1C(=O)OC)C(=O)N[C@H](Cc1ccccc1)Cn1cc(nn1)[C@H](Cc1ccccc1)NC(=O)N[C@H](CO)CC2 | - | - | - | - | 0 | 0
COc1ccc(CNC(=O)COc2ccc(OC)cc2)cc1 | 0 | 0 | 22 | 0 | 0 | 0
C(=N\NC1=Nc2cccc3cccc1c23)/c1ccccn1 | 0 | 0 | 0 | 327 | - | 0
CN(C)C/C=C/C(=O)Nc1cccc(-c2c[nH]c3ncnc(Oc4ccc(NC(=O)CC(=O)Nc5ccc(F)cc5)cc4F)c23)c1 | 0 | 0 | 19 | 0 | 0 | -
O=C(C[C@@H]1C=C[C@@H](NS(=O)(=O)c2ccc(F)cc2)[C@H](CO)O1)N1CCN(c2ccccc2)CC1 | - | - | - | - | 0 | 0
COc1cc(/C=C2\SC(=S)N(NC(=O)c3cccc(O)c3)C2=O)ccc1O | 0 | 0 | 13 | 0 | 0 | 0
Cc1ccc(NC(=O)CNc2ccccc2N2CCCC2=O)cc1S(=O)(=O)N1CCCCC1 | 0 | 0 | 42 | 0 | 0 | 0
Cc1cc(Cl)ccc1OC(C)C(=O)Nc1ccc(C(=O)Nc2ccccc2C(=O)O)cc1 (stereo not given) | 0 | 0 | 0 | 51.7 | 0 | 0
COc1ccc(NC(=O)Nc2ccc3c(c2)C(=O)N([C@H](C)CO)C[C@H](C)[C@H](CN(C)C(=O)NC(C)C)OCCCC[C@@H](C)O3)cc1 | - | - | - | - | 0 | 0
CN1C(=O)c2cc(NC(=O)c3ccc(Cl)cc3)ccc2OC[C@H]2O[C@@H](CC(=O)O)CC[C@@H]21 | - | - | - | - | 0 | 0
CCCn1nc([N+](=O)[O-])c(C(C#N)c2nc3ccccc3s2)c(Cl)c1=O (stereo not given) | 0 | 0 | 26 | ? | 0 | -
CCCOC(=O)c1ccc(NC(=O)CC(C)(C)C)cc1 | 0 | 0 | 0 | 52 | - | 0
O=C(C[C@@H]1CC[C@H]2[C@@H](COC[C@H](O)CN2Cc2cccc(Cl)c2)O1)NCC1CCCCC1 | - | - | - | - | 0 | -
C[C@@H]1CCCCO[C@H](CN(C)C(=O)Nc2ccccc2)[C@@H](C)CN([C@H](C)CO)C(=O)c2cc(NC(=O)c3ccccc3)ccc2O1 | - | - | - | - | 0 | 0
C[C@@H]1CN([C@@H](C)CO)C(=O)c2cc(NS(=O)(=O)c3cn(C)cn3)ccc2O[C@@H]1CN(C)C(=O)Nc1ccc2c(c1)OCO2 | - | - | - | - | 0 | 0
Cc1ccc(S(=O)(=O)c2cnc3cc(C)nn3c2N)cc1 | 0 | 0 | 0 | 32 | - | 0
SMILES | PrP UTR inh | Yp Topo-I inh | FadD28 binding | PfHsp40 rescue | BioA inh | TcdB inh
Cc1ccc(NC(=S)N(C)Cc2cn(C)c3ccccc23)cc1 | 0 | 0 | 16 | 0 | 0 | -
O=[N+]([O-])c1ccccc1-c1cc(-c2cc(Cl)ccc2O)n[nH]1 | 0 | 0 | 0 | 145 | 0 | -
C=C1CCN(Cc2ccccc2)S(=O)(=O)c2ccccc21 | 0 | 0 | 0 | 0 | 0 | 11.0
O=C(Nc1ccncc1)Nc1cccc(C(F)(F)F)c1 | 0 | 0 | 0 | 0 | 0 | 0
O=C(NC(=S)NNS(=O)(=O)c1ccccc1)c1cccnc1 | 0 | 0 | 0 | 0 | - | 11
COc1cccc(NC(=S)NCCC(c2ccccc2)c2ccccc2)c1 | 0 | 0 | 0 | 0 | - | -
C#CCSc1nnc(-c2c[nH]c3ccccc23)n1C | 0 | 0 | 0 | 0 | 0 | 0
Cc1ccc(O)c(-c2cc(-c3ccccc3[N+](=O)[O-])[nH]n2)c1 | 0 | 0 | 0 | 0 | - | -
CO[C@H](CN(C)C(=O)c1ccccc1F)[C@@H](C)CN([C@@H](C)CO)S(=O)(=O)c1ccc(Cl)cc1 | - | - | - | - | 0 | 0
Cc1ccc(SCc2cc(=O)c3c(=O)n(-c4ccccc4)[nH]c3[nH]2)cc1 | 0 | 0 | 17 | 0 | 0 | 0
CC(C)C(=O)NNS(=O)(=O)c1ccccc1[N+](=O)[O-] | 0 | 0 | 0 | 55 | 0 | -
CN1C(=O)C(c2nnc(Nc3cccc4ccccc34)s2)C2CC1(C)Oc1ccccc12 (stereo not given) | 0 | 0 | 0 | 0 | - | 10.9
CCc1c(O)nc(SCC(=O)Nc2nc3ccccc3s2)n(-c2ccc(C)cc2)c1=O | 0 | 0 | 0 | 0 | 0 | 0
C[C@H](NC(=O)[C@H]1[C@H](CO)[C@H]2Cn3c(cccc3=O)[C@H]2N1S(C)(=O)=O)c1ccccc1 | - | - | - | - | 0 | 0
Cc1nc(N2CCN(C(=O)c3ccco3)CC2)c2c3c(sc2n1)CC(C)CC3 (stereo not given) | 0 | 0 | 0 | 192 | - | 0
COC(=O)C1(O)CC(C(C)C)=NN1C(=O)c1ccccc1 (stereo not given) | 0 | 0 | 0 | 45 | - | 0
COC(=O)CS(=O)(=O)c1nnc([C@H](Cc2ccccc2)NC(=O)OC(C)(C)C)o1 | 0 | 0 | 0 | 0 | - | -
CCOC(=O)CSc1nc(N)c(C#N)c(-c2ccc(OCC)cc2)c1C#N | 0 | 0 | 0 | 0 | 0 | -
CO[C@H]1CN(C)C(=O)c2ccc(NC(=O)C3CCC3)cc2OC[C@@H](C)N(C(=O)CN(C)C)C[C@@H]1C | - | - | - | - | 0 | -
N#C/C(=C/c1ccco1)C(N)=S | 0 | 0 | 14.8 | 0 | - | 0
O=P(Nc1cccnc1)(Oc1ccccc1Cl)Oc1ccccc1Cl | 0 | 0 | 0 | 411 | - | 0
O=C(/C=C/c1ccccc1)Nc1scc(-c2ccccc2)c1C(=O)O | 0 | 0 | 0 | 51 | - | 0
O=C(O)CCC1(CCC(=O)O)c2ccccc2-c2ccccc21 | 0 | 0 | 0 | 0 | 0 | 0
C[C@@H]1CCCCO[C@@H](CN(C)Cc2ccc(C(=O)O)cc2)[C@@H](C)CN([C@H](C)CO)C(=O)c2cc(NS(=O)(=O)c3ccccc3)ccc2O1 | - | - | - | - | 0 | -
Cc1nc(-c2ccc(S(=O)(=O)Nc3cccc(S(N)(=O)=O)c3)s2)cs1 | 0 | 0 | 0 | 0 | 0 | 0
CCOC(=O)Cn1cc(C(=O)c2ccco2)c2ccccc21 | 0 | 0 | 15 | 0 | 0 | -
CO[C@H]1CN(C)C(=O)c2ccc(NC(=O)Nc3cccc(Cl)c3)cc2OC[C@H](C)NC[C@H]1C | - | - | - | - | 0 | 0
O=C(Cc1ccccc1)N/N=C/c1cc(Br)cc(Br)c1O | 0 | 0 | 0 | 0 | 0 | 0
O=C(C[C@H]1C=C[C@@H](NC(=O)CN2CCOCC2)[C@@H](CO)O1)NC1CCC1 | - | - | - | - | 0 | 0
Cc1ccc(S(=O)(=O)NC(=O)NCc2ccc3c(c2)OCO3)cc1 | 0 | 0 | 0 | 54.6 | 0 | -
